# In all, about 89,000 compounds went through this assay and about 440 (0.49%) were called active.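 Rule for the calls: active = inhibition above the mean inhibition across all screened compounds plus 3 SD (cut at about 11% in these data); inactive = the rest.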 For the sample, actives were picked, then their nearest neighbours and some compounds at random.
# Target: RNA-editing ligase 1, mitochondrial (Trypanosoma brucei brucei) (UniProt P86926)
# Experiment: T. brucei editing ligase REL1 blockade – biochemical, FRET fluorescence, primary screen (AID 1117264);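 note: 0% = plate median of test wells and 100% = NSC42067 control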
# Conditions: TbREL1 RNA ligation, at 9.66 µM, stronger effect = higher value
# Sequence of RNA-editing ligase 1, mitochondrial (Trypanosoma brucei brucei) (P86926 whole entry, looked up): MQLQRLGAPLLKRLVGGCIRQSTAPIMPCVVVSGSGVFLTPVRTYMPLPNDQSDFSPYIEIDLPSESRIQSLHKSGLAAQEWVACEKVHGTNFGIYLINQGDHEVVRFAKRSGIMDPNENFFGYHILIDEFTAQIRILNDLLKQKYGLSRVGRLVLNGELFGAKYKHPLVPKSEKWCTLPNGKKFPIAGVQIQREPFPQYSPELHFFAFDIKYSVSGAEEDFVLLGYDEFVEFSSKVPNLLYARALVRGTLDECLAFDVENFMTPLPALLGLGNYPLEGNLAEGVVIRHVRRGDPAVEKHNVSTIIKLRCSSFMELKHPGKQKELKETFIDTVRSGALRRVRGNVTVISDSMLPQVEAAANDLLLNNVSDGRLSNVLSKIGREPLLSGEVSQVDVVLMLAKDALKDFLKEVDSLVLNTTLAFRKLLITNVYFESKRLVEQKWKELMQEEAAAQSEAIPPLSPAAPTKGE
row,Compound,inhibition
1,O=C(Cn1nnc(N2CCCCC2)n1)c1ccc(Cl)c(Cl)c1,2.76% (inactive)
2,Cc1ccccc1N1CCN(C(=O)c2cccnc2)CC1,-0.77% (inactive)
3,O=C(Nc1cccc(F)c1)NC1CCCc2ccccc21 (centres undefined),4.99% (inactive)
4,O=C(O)c1ccc(S(=O)(=O)N2CCOCC2)o1,0.79% (inactive)
5,COc1cc(/C=C/C(=O)n2cnc3ccccc32)cc(OC)c1OC,12% (active)
6,CCCN(CCC)C(=S)Nc1cc(C(=O)OC)ccc1C(=O)OC,-1.86% (inactive)
7,COC(=O)C1CN(CCc2ccccc2)CCS(=O)(=O)N1Cc1cccc(Cl)c1 (centres undefined),1.04% (inactive)
8,COC(=O)c1c(C)c(C)nc(N)c1C#N,-2.53% (inactive)
9,CC[C@@H](C)[C@@H]1CN([C@@H](C)CN2CCC[C@H]2CN2C(N)=NC[C@H]2C(C)C)C(=N)N1CCc1ccc(Cl)c(Cl)c1,14% (active)
10,O=C(CSc1nccn1-c1cccc(F)c1)NC1CCCC1,-3.03% (inactive)
11,CCCC[C@@H]1CN=C(N)N1CCCC,8.04% (inactive)
12,Cc1cc(=O)oc2cc(OCC(=O)Nc3nnc(C4CC4)s3)ccc12,4.82% (inactive)
13,COc1cccc(NC(=O)CCNS(=O)(=O)c2ccc3c(c2)oc(=O)n3C)c1,3.31% (inactive)
14,O=C(NN=Cc1ccc([N+](=O)[O-])cc1)C1CC1,-3.07% (inactive)
15,COc1ccc(C(C(=O)Nc2c(C)cccc2C)N2CCN(c3ccc(C)cc3)CC2)cc1 (centres undefined),23.2% (active)
16,Cc1cc(C)c(OCC(=O)N(Cc2cccs2)C2CCS(=O)(=O)C2)c(C)c1 (centres undefined),2.35% (inactive)
17,CCCCn1nnnc1C(c1ccccc1)N1CCN(c2ccccc2OC)CC1 (centres undefined),0.09% (inactive)
18,CCOC(=O)N1CCN(C(=O)c2ccccc2N(Cc2ccccc2)S(=O)(=O)c2ccc(OC)cc2)CC1,-1.48% (inactive)
19,CC(Oc1ccccc1)C(=O)Nc1c2c(nn1-c1ccccc1)CS(=O)C2 (centres undefined),0.74% (inactive)
20,COCC(=O)N(C)[C@H]1C[C@H]2c3cc(Oc4ccccc4C)ccc3CCN2C(=O)[C@H]1[C@H](C)O,1.02% (inactive)
21,O=C(NCc1ccccc1)[C@H]1CCCN1C(=O)[C@H]1CCCN1C(=O)N1CCOCC1,-0.82% (inactive)
22,CCOc1ccc(NC(=O)CN(C)CC(=O)NC(C)c2ccccc2)cc1OCC (centres undefined),2.99% (inactive)

row,Compound,inhibition
1,CN(C)/C(=N\OC(=O)c1ccccc1)c1nonc1N,0.81% (inactive)
2,O=C(Nc1ccccc1N1CCN(C(=O)c2ccccc2)CC1)c1ccco1,-1.42% (inactive)
3,CCC(C(=O)OC)n1cnc2scc(-c3ccc(C)cc3)c2c1=O (centres undefined),2.37% (inactive)
4,Cc1cccc(C)c1NC(=O)C(c1cccc(F)c1)N1CCN(C)CC1 (centres undefined),-2.52% (inactive)
5,O=C(OCC(=O)N1CCCC1)c1ccc(Cl)nc1,4.11% (inactive)
6,CC1(C)CC(N2CCN(C(c3ccccc3)c3ccccc3)CC2)=CC(=[N+]2CCCCC2)C1,20.5% (active)
7,Cc1cc(=O)[nH]c(SCC(=O)Nc2ccc(Cl)cc2C)n1,6.53% (inactive)
8,CSCCC(NC(=O)COc1ccccc1)C(=O)Nc1ccc(C)cc1 (centres undefined),-0.75% (inactive)
9,O=C(Nc1ccc2nccnc2c1)c1ccco1,-2.66% (inactive)
10,O=C(CSc1nnc(COc2ccccc2)n1Cc1ccco1)c1ccc2ccccc2c1,2.5% (inactive)
11,Nc1ncnc2c1ncn2[C@@H]1O[C@H](C(=O)N[C@@H](CCc2ccccc2)C(=O)NCC(=O)N2CCOCC2)[C@@H](O)[C@H]1O,-1.68% (inactive)
12,CCC(C)NCC(=O)Nc1ccc([N+](=O)[O-])cc1C(=O)Nc1ccccc1F (centres undefined),1.57% (inactive)
13,CC(=O)Nc1ccc(NC(=O)CSC2=NS(=O)(=O)c3ccccc3N2)cc1,2.64% (inactive)
14,Cn1ccnc1SCC(=O)Nc1ccc2c(c1)OCCO2,2.46% (inactive)
15,CC1CCN(C(=O)COC(=O)c2cc(S(=O)(=O)N3CCOCC3)ccc2Cl)CC1,-2.18% (inactive)
16,O=C(Nn1cc(C(=O)N2CCN(c3ccccc3F)CC2)c2ccccc2c1=O)c1cnccn1,12.8% (active)
17,CCOc1ccc(-n2cnnn2)cc1S(=O)(=O)N1CCC(C)CC1C (centres undefined),-0.48% (inactive)
18,Cc1ccc(S(=O)(=O)N(C)C)cc1NC(=O)COC(=O)c1c(C)noc1C,-2.07% (inactive)
19,CCCCCn1c(=O)[nH]c2cc(C(=O)NCCCN3CCCCC3C)ccc2c1=O (centres undefined),11.5% (active)
20,Nc1nonc1-n1nnc(C(=O)N/N=C/C2CCCCC2)c1-c1ccccc1,2.56% (inactive)
21,Cc1nc(C)c(C(=O)Nc2cccc(C)c2C)o1,-2.18% (inactive)
22,O=C(O)COCC(=O)NCc1csc2ccc(Cl)cc12,2.32% (inactive)
